From PMC4336329 (PLoS ONE, 2015)
Out of some 310,000 compounds screened, about 14,000 (4.5%) showed an effect of 50% or more. The effect is printed as a negative number. Shown is part of a subset that was picked to be rich in strong results.

Each compound was assayed against human ether-à-go-go-related gene (hERG) potassium channel (human, UniProt Q12809) (assay: primary screen, population patch clamp on CHO cells stably expressing hERG; higher = less effect of the substance).
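Further: peak tail current of the secondary pulse compared with the same well before compound.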

human ether-à-go-go-related gene (hERG) potassium channel, sequence (Q12809 whole entry, looked up): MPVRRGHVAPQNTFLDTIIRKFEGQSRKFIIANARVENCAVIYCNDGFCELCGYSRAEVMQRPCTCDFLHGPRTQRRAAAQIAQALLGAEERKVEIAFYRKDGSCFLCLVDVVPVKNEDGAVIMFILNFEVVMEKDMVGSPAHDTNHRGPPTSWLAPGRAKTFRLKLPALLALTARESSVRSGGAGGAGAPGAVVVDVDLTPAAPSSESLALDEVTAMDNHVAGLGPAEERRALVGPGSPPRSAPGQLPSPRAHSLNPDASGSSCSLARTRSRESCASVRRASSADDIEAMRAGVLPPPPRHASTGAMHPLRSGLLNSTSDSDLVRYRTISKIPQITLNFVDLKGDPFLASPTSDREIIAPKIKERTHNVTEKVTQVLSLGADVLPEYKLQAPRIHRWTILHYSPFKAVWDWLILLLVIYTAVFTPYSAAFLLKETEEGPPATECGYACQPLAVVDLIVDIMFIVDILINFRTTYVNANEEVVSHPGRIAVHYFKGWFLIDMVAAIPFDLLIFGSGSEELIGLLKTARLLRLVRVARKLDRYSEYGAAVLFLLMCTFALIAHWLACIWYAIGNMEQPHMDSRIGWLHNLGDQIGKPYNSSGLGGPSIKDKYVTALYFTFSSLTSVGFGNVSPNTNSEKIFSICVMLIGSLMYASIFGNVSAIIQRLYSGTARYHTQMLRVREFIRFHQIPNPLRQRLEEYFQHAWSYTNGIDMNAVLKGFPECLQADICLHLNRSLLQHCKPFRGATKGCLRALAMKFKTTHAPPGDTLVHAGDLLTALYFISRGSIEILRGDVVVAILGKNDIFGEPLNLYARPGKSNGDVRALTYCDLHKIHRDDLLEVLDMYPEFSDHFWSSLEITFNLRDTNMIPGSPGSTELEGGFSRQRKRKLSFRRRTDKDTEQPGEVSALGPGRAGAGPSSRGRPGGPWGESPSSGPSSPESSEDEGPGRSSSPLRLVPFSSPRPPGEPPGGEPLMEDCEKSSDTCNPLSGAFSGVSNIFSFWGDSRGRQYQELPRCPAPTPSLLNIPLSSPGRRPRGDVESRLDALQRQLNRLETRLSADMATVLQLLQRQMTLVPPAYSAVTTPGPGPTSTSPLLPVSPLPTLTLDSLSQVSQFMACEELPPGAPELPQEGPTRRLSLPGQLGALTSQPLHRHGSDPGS

Going from `O=C(Nc1ccc(N2CCN(C(=O)c3ccccc3)CC2)c(Cl)c1)c1ncn[nH]1` to `O=C(Nc1ccc(N2CCN(C(=O)c3ccccc3)CC2)c(Cl)c1)c1ccco1`, the “hERG current change (%, negative = inhibition) at 10uM” value falls from -5.79% to -29.5%.

First: CC(=O)N1CCN(c2ccc(NC(=O)c3ccc(Br)o3)cc2Cl)CC1
Second: O=C(Nc1ccc(N2CCN(C(=O)c3ccccc3)CC2)c(Cl)c1)c1ccc(Br)o1
The “hERG current change (%, negative = inhibition) at 10uM” value of the first is higher: -55.3% for the first, -58.2% for the second.

First: O=C(Nc1ccc(N2CCOCC2)c(Cl)c1)c1ccc(Br)o1
Second: O=C(Nc1ccc(N2CCCC2)c(Cl)c1)c1ccc(Br)o1
The “hERG current change (%, negative = inhibition) at 10uM” value of the first is lower: -31.9% for the first, -7.29% for the second.

Going from `CCCCN(CC)S(=O)(=O)c1ccc(C(=O)Nc2nnc(-c3cccs3)o2)cc1` to `C/C(=N\NC(=O)c1ccc(NS(=O)(=O)c2cccs2)cc1)c1ccc(O)cc1O`, the “hERG current change (%, negative = inhibition) at 10uM” value rises from -8.71% to -0.956%.

First: COc1ccc(S(=O)(=O)N2CCOCC2)cc1NC(=O)CSc1nnc(C2CC2)n1C1CC1
Second: COc1ccc(CCN2CC(C(=O)NC3CCCCC3)CC2=O)cc1OC (centres unmarked)
The “hERG current change (%, negative = inhibition) at 10uM” value of the first is lower: 2.57% for the first, 10.2% for the second.

Going from `O=C(CN1C(=O)NC2(CCCc3ccccc32)C1=O)NCc1cccs1` (centres unmarked) to `O=C(CCCc1ccccc1)NCCS(=O)(=O)N1CCN(c2ccc(F)cc2)CC1`, the “hERG current change (%, negative = inhibition) at 10uM” value falls from 6.2% to -39.3%.

Compared with `CCOC(=O)C1CCCN(C(=S)Nc2cccc(Cl)c2)C1` (centres unmarked), `O=C(O)C1CCCN(S(=O)(=O)c2cccc3cccnc23)C1` (centres unmarked) is higher in “hERG current change (%, negative = inhibition) at 10uM” value: -5.74% for the first, 10.9% for the second.

Compared with `COC(=O)Cc1[nH]n(-c2nc3ccccc3s2)c(=O)c1C(C)=Nc1ccc(C)cc1`, `COC(=O)Cc1[nH]n(-c2nc3ccccc3s2)c(=O)c1C(C)=O` is higher in “hERG current change (%, negative = inhibition) at 10uM” value: 5.94% for the first, 21.6% for the second.

Going from `CCCN=Cc1c(CCC)[nH]n(-c2nc3ccccc3s2)c1=O` to `CCCc1[nH]n(-c2nc3ccccc3s2)c(=O)c1C=NCCCOC`, the “hERG current change (%, negative = inhibition) at 10uM” value rises from -66.9% to -57.2%.

First: CC(=NCc1ccco1)c1c(C)[nH]n(-c2nc3ccccc3s2)c1=O
Second: CC(=O)c1c(CC(=O)O)[nH]n(-c2nc3ccccc3s2)c1=O
The “hERG current change (%, negative = inhibition) at 10uM” value of the first is higher: 3.78% for the first, 3.17% for the second.

Compared with `Cc1[nH]n(-c2ccccc2)c(=O)c1C=NCC1CCCO1` (centres unmarked), `Cc1[nH]n(-c2ccc([N+](=O)[O-])cc2)c(=O)c1C=NCC1CCCO1` (centres unmarked) is lower in “hERG current change (%, negative = inhibition) at 10uM” value: 13.8% for the first, 0.91% for the second.

First: CCCCCN=Cc1c(C)[nH]n(-c2nc3ccccc3s2)c1=O
Second: CCCc1[nH]n(-c2nc3ccccc3s2)c(=O)c1C=NCCCN(CC)CC
The “hERG current change (%, negative = inhibition) at 10uM” value of the first is higher: -65.5% for the first, -75.9% for the second.

Compared with `CCCCN=Cc1c(C)[nH]n(-c2ccccc2)c1=S`, `CCCc1[nH]n(-c2nc3ccccc3s2)c(=O)c1C=NCC(C)C` is lower in “hERG current change (%, negative = inhibition) at 10uM” value: -4.64% for the first, -75.4% for the second.

Compared with `CCCc1cc(=O)n(-c2nc3ccccc3s2)[nH]1`, `CCCc1[nH]n(-c2nc3ccccc3s2)c(=O)c1C=NCC1CCCO1` (centres unmarked) is lower in “hERG current change (%, negative = inhibition) at 10uM” value: 11.2% for the first, -65.5% for the second.

First: CCCc1[nH]n(-c2nc3ccccc3s2)c(=O)c1C=NCCN1CCOCC1
Second: C/C(=N\NC(=O)CC(C)C)c1c(C(F)(F)F)[nH]n(-c2nc3ccccc3s2)c1=O
The “hERG current change (%, negative = inhibition) at 10uM” value of the first is lower: -34.5% for the first, 8.88% for the second.

Going from `CSc1nc(N)nc(C(C)C)n1` to `CC[C@H](C)[C@H](NC(N)=O)C(=O)NCCc1ccc(OC)cc1`, the “hERG current change (%, negative = inhibition) at 10uM” value rises from -5.59% to -0.532%.

Compared with `O=C(CSc1nc(-c2ccccc2)nc2ccc(F)cc12)Nc1cccc(C(=O)O)c1`, `Cc1cccc(OCC(=O)Nc2cccc(C(=O)NCC(C)C)c2)c1` is lower in “hERG current change (%, negative = inhibition) at 10uM” value: 2.54% for the first, -17.4% for the second.

First: O=C(NCc1cccnc1)c1cccs1
Second: O=C(NCc1cccnc1)c1ccc(=O)oc1
The “hERG current change (%, negative = inhibition) at 10uM” value of the first is higher: 11.7% for the first, -8.85% for the second.

First: COc1cc(NC(=O)C23CC4CC(C2)CC(n2nnc(C)n2)(C4)C3)c(OC)cc1Cl
Second: CCOC(=O)c1cc(NC(=O)COc2ccc([N+](=O)[O-])cc2)cc(C(=O)OCC)c1
The “hERG current change (%, negative = inhibition) at 10uM” value of the first is higher: 4.76% for the first, -12.9% for the second.

First: COC(=O)CC1SCCNC1=O (centres unmarked)
Second: O=C(O)[C@@H]1CCCN(S(=O)(=O)c2cccc3cccnc23)C1
The “hERG current change (%, negative = inhibition) at 10uM” value of the first is lower: 9.08% for the first, 11.6% for the second.

Going from `CCN(CC)CCCSc1nc2ccccc2s1.O=C(O)C(=O)O` to `NC(=O)CCn1cnc2ccccc21`, the “hERG current change (%, negative = inhibition) at 10uM” value rises from -31.9% to 6.28%.

First: Cc1cc(F)ccc1S(=O)(=O)N1CCCOC1CNC(=O)C(=O)NCc1ccc2c(c1)OCO2 (centres unmarked)
Second: O=C(Nc1ccc(F)cc1)C1CCCN(S(=O)(=O)c2cccc3cccnc23)C1 (centres unmarked)
The “hERG current change (%, negative = inhibition) at 10uM” value of the first is higher: -26.9% for the first, -49.3% for the second.

Compared with `Cc1ccc(NC(=O)CSc2nnc(-c3ccncc3)s2)cc1`, `CCOC(=O)c1cccc(NC(=O)COc2ccc([N+](=O)[O-])cc2)c1` is lower in “hERG current change (%, negative = inhibition) at 10uM” value: 5.52% for the first, -68% for the second.

Going from `O=[N+]([O-])c1ccc(N2CCCCC2)c(Cl)c1N1CCCCC1` to `O=C(C1CCCN(S(=O)(=O)c2cccc3cccnc23)C1)N1CCN(c2ccccc2F)CC1` (centres unmarked), the “hERG current change (%, negative = inhibition) at 10uM” value falls from 3.77% to -75.5%.

Compared with `C=C(C)COc1ccc(-c2nc(N)ncc2-c2ccc(Br)cc2)c(O)c1`, `CCCOC(=O)c1cccc(NC(=O)COc2ccc([N+](=O)[O-])cc2)c1` is lower in “hERG current change (%, negative = inhibition) at 10uM” value: 23.6% for the first, -26.9% for the second.

Going from `CC12CCC(C/C1=N/O)C2(C)C` (centres unmarked) to `COCc1ccc(CN2CCCC(CO)(Cc3ccccc3C)C2)o1` (centres unmarked), the “hERG current change (%, negative = inhibition) at 10uM” value falls from 6.85% to 2.18%.

First: CC(C)CNC(=O)c1cccc(NC(=O)COc2ccc([N+](=O)[O-])cc2)c1
Second: CC(C)CNC(=O)c1cccc(NC(=O)COc2cccc([N+](=O)[O-])c2)c1
The “hERG current change (%, negative = inhibition) at 10uM” value of the first is lower: -57.4% for the first, -24.7% for the second.

First: CC(=O)Nc1ccc(NC(=O)c2cc(=O)c3cc(C)c(C)cc3o2)cc1
Second: COC(=O)c1ccc(/C=N\NC(=O)CC(=O)NCCc2ccccc2)cc1
The “hERG current change (%, negative = inhibition) at 10uM” value of the first is higher: 24.6% for the first, 19.8% for the second.

Compared with `Br.N=C1CCCN1CC(=O)c1ccc(Cl)cc1`, `O=C(C1CCCN(S(=O)(=O)c2cccc3cccnc23)C1)N1CCN(c2ccc(F)cc2)CC1` (centres unmarked) is lower in “hERG current change (%, negative = inhibition) at 10uM” value: 1.8% for the first, -67.5% for the second.

`COc1ccc(N2CCN(C(=O)C3CCCN(S(=O)(=O)c4cccc5cccnc45)C3)CC2)cc1` (centres unmarked) was tested, and the “hERG current change (%, negative = inhibition) at 10uM” value was -32.1%.
